Efflux pump mplx: inhibitors of Candida efflux pumps in yeast, primary screen, S. cerevisiae, Nile Red, multiplex | hit rate 0.44% among 330,000 | S. cerevisiae Candida pump triplex | inhibition, % at 10 µM | AID 485275, 2010;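 active = plate passing quality check with inhibition over a set limit, or well fluorescence over plate mean plus 4 SD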;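 also: Nile Red retained in pooled yeast measured as flow cytometry median fluorescence; 0% = buffer negative control and 100% = Enniatin B positive control; higher means more Nile Red kept so more efflux inhibition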
ALR H2O2 inh: inhibitors of human ALR sulfhydryl oxidase, primary screen, biochemical, H2O2 detection, HRP-luminol luminescence, single point; hit rate 3.8% among 290,000; purified ALR, DTT oxidation; FAD-linked sulfhydryl oxidase ALR (Homo sapiens), P55789; inhibition, % (no concentration beside the values);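 active = mean replicate inhibition above about 79%, with every replicate also reaching it, limit read from the data; inconclusive = only one of the two criteria met; inactive = mean below limit and not every replicate reaching it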
Mot1-301 SUMO: yeast Mot1-301 growth rescue at high temperature, primary screen, SUMOylation pathway inhibitor project, S. cerevisiae, ATP luminescence, 38.5C | S. cerevisiae Mot1-301 growth rescue; percent above DMSO median, 100 means doubled | hit rate 1% among 320,000 | AID 2716, 2010 | growth rescue, % at 18.8 µM;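 active = every valid replicate shows activation above 250% relative to neutral control wells; inactive = the rest, any valid replicate at or below 250%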;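 also: OY570 slx delta 5 strain wells were the positive control but not used for scaling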
VLA-4 inh: inhibition in human VLA-4 binding assay, primary screen, VLA-4 allosteric modulator project, MLPCN library, flow cytometry, VLA-4 expressing cells; inhibition, % (about 7 µM as worked out from the volumes in the protocol); AID 2557, 2010; Integrin alpha-4 (Homo sapiens), P13612; hit rate 0.2% among 330,000; ligand binding flow cytometry; in the data active = inhibition above about 50%
Target sequence (P13612 whole entry, looked up): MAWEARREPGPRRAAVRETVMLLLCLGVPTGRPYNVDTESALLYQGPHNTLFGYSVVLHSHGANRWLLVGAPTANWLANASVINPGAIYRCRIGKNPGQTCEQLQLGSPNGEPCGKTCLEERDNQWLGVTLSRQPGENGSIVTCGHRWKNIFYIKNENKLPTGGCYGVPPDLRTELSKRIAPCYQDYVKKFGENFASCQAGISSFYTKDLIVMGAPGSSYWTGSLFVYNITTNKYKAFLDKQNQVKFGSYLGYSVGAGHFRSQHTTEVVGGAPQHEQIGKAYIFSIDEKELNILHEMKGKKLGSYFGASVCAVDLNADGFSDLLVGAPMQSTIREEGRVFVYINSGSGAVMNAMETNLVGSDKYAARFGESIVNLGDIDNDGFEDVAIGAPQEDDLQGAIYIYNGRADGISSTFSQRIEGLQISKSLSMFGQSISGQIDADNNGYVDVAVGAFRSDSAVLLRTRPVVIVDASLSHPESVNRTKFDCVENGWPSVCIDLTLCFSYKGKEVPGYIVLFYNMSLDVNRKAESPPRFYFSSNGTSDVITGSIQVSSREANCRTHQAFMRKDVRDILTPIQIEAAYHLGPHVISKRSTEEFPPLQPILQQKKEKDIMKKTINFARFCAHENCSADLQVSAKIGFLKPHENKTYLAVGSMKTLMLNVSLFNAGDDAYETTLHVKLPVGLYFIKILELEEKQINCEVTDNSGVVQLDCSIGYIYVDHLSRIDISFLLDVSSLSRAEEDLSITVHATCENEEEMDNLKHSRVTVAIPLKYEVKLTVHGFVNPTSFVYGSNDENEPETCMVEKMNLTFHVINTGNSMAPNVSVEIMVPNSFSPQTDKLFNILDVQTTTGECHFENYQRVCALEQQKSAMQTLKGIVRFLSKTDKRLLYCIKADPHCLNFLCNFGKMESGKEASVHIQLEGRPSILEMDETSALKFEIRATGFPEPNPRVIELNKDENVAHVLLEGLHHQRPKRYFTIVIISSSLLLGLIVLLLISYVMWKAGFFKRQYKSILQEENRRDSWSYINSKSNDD
AHR activator: AHR activators, primary screen, cell-based, luminescence, luciferase reporter, human | Aryl hydrocarbon receptor (Homo sapiens), P35869 | AHR-responsive luciferase reporter cells | activation, % at 5 µM | hit rate 2.5% among 320,000 | AID 2796, 2010; in the data active = activation above about 47%;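 also: 0% = vehicle wells and 100% = reference agonist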
A1 inh: caspase 3/7 activation in MEF A1-2A-BIM cells, primary screen, A1 inhibitor project, cell-based, luminescence, HTS | Caspase-Glo 3/7 luminescence, 3 h; percent of clofoctol response, vehicle zero | caspase activation, % (test concentration not listed) | hit rate 0.066% among 330,000 | AID 2462, 2010;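 active = over half of replicate activation scores above 10%, or exactly half above 10 with the replicate mean above 10; inconclusive = replicate mean below 10 yet half the replicates above 10; inactive = over half of replicates below 10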
Cmpd fluor yeast: counter-screen for efflux pump inhibitors: compound fluorescence; AID 588517; S. cerevisiae AD/pABC3, flow cytometry; fluorescence ratio to DMSO, % at 10 µM; hit rate 4% among 1,700; shares compounds with Efflux pump mplx;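 active = fluorescence ratio to DMSO above its plate's cutoff, the plate mean ratio plus 5 SD, cut at about 210% in these data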;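 also: unstained yeast with no Nile Red so the signal is compound autofluorescence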
CaMdr1 efflux inh: inhibitors of Candida albicans Mdr1 efflux, confirmation, flow cytometry, singleplex, Cherry Pick1 set; S. cerevisiae AD/CaMDR1, Nile Red efflux; inhibition, % at 10 µM; hit rate 1% among 1,700; shares compounds with Efflux pump mplx; in the data active = inhibition above about 26%;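 also: 0% = DMSO vehicle and 100% = reference inhibitor; higher means more Nile Red retained so more efflux inhibition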
CaCdr2 efflux inh: inhibitors of Candida albicans Cdr2 efflux pump, confirmation, S. cerevisiae AD/CaCDR2, flow cytometry, cherry pick 1, singleplex; Nile Red retention; shares compounds with Efflux pump mplx; hit rate 4% among 1,700; Nile Red retention ratio vs DMSO, % at 10 µM; in the data active = Nile Red retention ratio vs DMSO above about 190%;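 also: higher ratio means more blocking of Cdr2 efflux of the dye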
Cdr1 pump inh: inhibitors of Candida albicans Cdr1 efflux pump, confirmation, S. cerevisiae AD/CaCDR1, flow cytometry, cherry pick 1, singleplex | inhibition, % at 10 µM | Nile Red efflux | hit rate 1% among 1,700 | shares compounds with Efflux pump mplx;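 active = inhibition above the screen-wide mean plus twice its standard deviation, cut at about 32% in these data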
An asterisk follows results filed as active. A selection: hits, their analogues and other compounds. The true share with any hit is near 7.2%.

How did Cc1ccc(-c2cc(C(=O)Nc3ccc(S(=O)(=O)Nc4ncccn4)cc3)c3ccccc3n2)cc1 do in these assays?
Efflux pump mplx: 8.2*; ALR H2O2 inh: 1; Mot1-301 SUMO: 2; VLA-4 inh: 35; AHR activator: 5; A1 inh: 0; Cmpd fluor yeast: 101; CaMdr1 efflux inh: 0; CaCdr2 efflux inh: 83; Cdr1 pump inh: 0

Results for CC(=O)Nc1ccc(OCC(O)CN2CCN(c3cc(Cl)ccc3C)CC2)cc1 (centres undefined) ?
Efflux pump mplx: 0; ALR H2O2 inh: -3; Mot1-301 SUMO: -10; VLA-4 inh: 9; AHR activator: -3; A1 inh: 0

How did Cc1ccc(-n2c(SCC(=O)Nc3ccc(N4CCOCC4)cc3)nc3ccccc3c2=O)cc1 do in these assays?
Efflux pump mplx: 9.6*; ALR H2O2 inh: -4; Mot1-301 SUMO: -7; VLA-4 inh: 5; AHR activator: 18; A1 inh: -1; Cmpd fluor yeast: 104; CaMdr1 efflux inh: 0; CaCdr2 efflux inh: 123; Cdr1 pump inh: 0

Results for CC(C)n1cc(/C=N/NC(=O)COc2cccc3cccnc23)c2ccccc21 ?
Efflux pump mplx: 3.1*; ALR H2O2 inh: 5; Mot1-301 SUMO: -4; VLA-4 inh: 11; AHR activator: 45; A1 inh: 0; Cmpd fluor yeast: 111; CaMdr1 efflux inh: 0; CaCdr2 efflux inh: 116; Cdr1 pump inh: 0

Results for COc1cc(OC)cc(C(=O)Nc2sc3c(c2C(N)=O)CCC3)c1 ?
Efflux pump mplx: 1.4*; Mot1-301 SUMO: 23; VLA-4 inh: 4; AHR activator: 12; A1 inh: -3; Cmpd fluor yeast: 107; CaMdr1 efflux inh: 0; CaCdr2 efflux inh: 100; Cdr1 pump inh: 0

What do the screens show for `O=C(c1sc2ccccc2c1Cl)N1CCN(c2ccccc2F)CC1`?
Efflux pump mplx: 21*; ALR H2O2 inh: -10; Mot1-301 SUMO: -8; VLA-4 inh: 13; AHR activator: -2; A1 inh: 0; Cmpd fluor yeast: 99; CaMdr1 efflux inh: 0; CaCdr2 efflux inh: 112; Cdr1 pump inh: 0

What do the screens show for `O=C(COC(=O)c1cccc(Cl)c1Cl)NCCN1C(=O)CSC1=O`?
Efflux pump mplx: 0; ALR H2O2 inh: -4; Mot1-301 SUMO: -14; VLA-4 inh: 35; AHR activator: -1; A1 inh: 0; Cmpd fluor yeast: 112; CaMdr1 efflux inh: 0; CaCdr2 efflux inh: 108; Cdr1 pump inh: 0

How did CCc1cccc(NC(=O)c2cnn(-c3ccccc3)c2C)c1 do in these assays?
Efflux pump mplx: 0; ALR H2O2 inh: -11; Mot1-301 SUMO: -37; VLA-4 inh: 11; AHR activator: -6; A1 inh: -10

How did COc1ccccc1NC(=O)COC(=O)c1ccccc1C(=O)N1CCN(c2ccccc2)CC1 do in these assays?
Efflux pump mplx: 0; Mot1-301 SUMO: 6; VLA-4 inh: 0; AHR activator: 13; A1 inh: 0

Results for COc1ccccc1N1CCN(C(c2ccccc2)c2nnnn2CCc2ccccc2)CC1 (centres undefined) ?
Efflux pump mplx: 0; ALR H2O2 inh: -7; Mot1-301 SUMO: -22; VLA-4 inh: -5; AHR activator: 11; A1 inh: inconclusive

What do the screens show for `CCOC(=O)N1CCC2(CC1)NCCc1c2[nH]c2ccccc12`?
Efflux pump mplx: 0.9*; Mot1-301 SUMO: 36; VLA-4 inh: 16; AHR activator: 9; A1 inh: 0; Cmpd fluor yeast: 97; CaMdr1 efflux inh: 0; CaCdr2 efflux inh: 97; Cdr1 pump inh: 0

Results for COc1ccc(S(=O)(=O)N(C)C[C@H]2Oc3c(NC(=O)NC4CCCCC4)cccc3C(=O)N([C@H](C)CO)C[C@@H]2C)cc1 ?
Efflux pump mplx: 131*; ALR H2O2 inh: 0; Mot1-301 SUMO: -1; VLA-4 inh: 12; AHR activator: 1; A1 inh: 0; Cmpd fluor yeast: 127; CaMdr1 efflux inh: 28*; CaCdr2 efflux inh: 97; Cdr1 pump inh: 17

What do the screens show for `Cc1nn(CC(=O)NCc2cccs2)c(=O)c2nn(-c3ccccc3)c(C)c12`?
Efflux pump mplx: 6.2*; ALR H2O2 inh: -2; Mot1-301 SUMO: -20; VLA-4 inh: 7; AHR activator: 0; A1 inh: 0; Cmpd fluor yeast: 99; CaMdr1 efflux inh: 0; CaCdr2 efflux inh: 89; Cdr1 pump inh: 0

What do the screens show for `CCC1CCCCN1CCCNC(=O)CN1C(=O)COc2ccc(S(=O)(=O)N3CCOCC3)cc21` (centres undefined)?
Efflux pump mplx: 43*; ALR H2O2 inh: -3; Mot1-301 SUMO: 7; VLA-4 inh: 6; AHR activator: 0; A1 inh: 0; Cmpd fluor yeast: 103; CaMdr1 efflux inh: 0; CaCdr2 efflux inh: 94; Cdr1 pump inh: 0

What do the screens show for `O=C(N/N=C/c1coc2ccccc2c1=O)c1ccccc1Br`?
Efflux pump mplx: 0; ALR H2O2 inh: 51; Mot1-301 SUMO: -11; VLA-4 inh: -12; AHR activator: 15; A1 inh: 0

Results for CCOC(=O)c1sc(Nc2ccc(C)cc2C)nc1C ?
Efflux pump mplx: 0; ALR H2O2 inh: -1; Mot1-301 SUMO: 129; VLA-4 inh: 7; AHR activator: 13; A1 inh: 0

How did CCOC(=O)CC(NC(=O)c1ccc(C)cc1)c1ccc(OC)cc1 (centres undefined) do in these assays?
Efflux pump mplx: 0; ALR H2O2 inh: -9; Mot1-301 SUMO: 5; VLA-4 inh: 12; AHR activator: 7; A1 inh: 2

Screening results: PubChem BioAssay, several laboratories
